# A selection: hits, their analogues and other compounds. The true share with any hit is near 19%.
# TDP1 cell CPT = growth inhibition of DT40 Tdp1-/-;hTDP1 cells with camptothecin (screen for TDP1 inhibitors). chicken DT40 Tdp1-/-;hTDP1 cells + 20 nM CPT, ATP luminescence, 48 h. Potency, µM (doses to about 46.2 µM), for inactives: top-dose activity change, negative = growth inhibition, usual class: inhibitors. hit rate 12% among 420,000. AID 686979; note: potency is the fitted concentration of half-maximal effect; nearly all actives have a fitted effect of over 55% in size
#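 Chicken DT40 Tdp1-/- cells stably complemented with human TDP1 were seeded at 400 cells/well in medium containing 20 nM camptothecin, exposed to pin-transferred compounds, and grown at 37 °C for at least 48 hr. Viability was read as ATP luminescence.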
# IL-1B inflam inh = blocks inflammasome-driven IL-1 beta release; AID 743279; activity change, % at 57.5 µM; THP-1 LPS/ATP IL-1B secretion, AlphaLISA, 16 h; hits give low values; hit rate 4.7% among 360,000; in the data active = activity change below about -50%; inconclusive = mostly about -30% to -49%
#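 Secreted IL-1B measured by AlphaLISA bead assay after 16 h compound exposure of THP-1 cells; compounds (final up to 57.5 uM) added 1 h before LPS (250 ng/mL) and ATP (1.25 mM) stimulation; lower signal means less secretion.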
# HT1080-NT tox = kills 2HG-producing HT-1080-NT fibrosarcoma cells; HT-1080-NT fibrosarcoma viability, CellTiter-Glo ATP luminescence, 48 h; AID 686970; Potency, µM (doses to about 46.1 µM), for inactives: at the highest dose activity, negative = less viability, most hits filed as cytotoxic; hit rate 1.6% among 360,000;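 note: NT is the 2HG producing partner of a matched IDH1 knockdown line; potency is the fitted concentration of half-maximal effect; 0% = DMSO-treated cells and -100% = media-only wells without cells; nearly all actives have a fitted effect of over 55% in size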
#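 Luminescent CellTiter-Glo readout after 48 hours of compound exposure at 37 degrees C defined viability of HT-1080-NT cells. Activity was normalized to DMSO wells and cell-free media wells; concentration-response curves were fitted and assigned curve classes.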
# DT40 TDP1 no CPT = qHTS for Inhibitors of human tyrosyl-DNA phosphodiesterase 1 (TDP1): qHTS in cells in absence of CPT; DT40 Tdp1-/- hTDP1 cells, no CPT, ATP luminescence, 48 h; Potency, µM (top dose mostly 46.2 µM), inactives show at the highest dose activity change, negative = growth inhibition, hits mostly inhibitors; hit rate 15% among 420,000; note: potency is the fitted concentration of half-maximal effect; nearly all actives have a fitted effect of over 55% in size
#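 Readout: luminescence from CellTiter-Glo after 30 min in the dark at RT. Cells: DT40 Tdp1-/- with stable hTDP1, 400/well. Exposure: compounds alone, ≥48 hr, 37 °C.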
# HT1080 IDH1KD tx = HT-1080 IDH1 knockdown cell toxicity (counter line). hit rate 2% among 360,000. HT-1080 IDH1 knockdown viability, ATP luminescence, 48 h. Potency, µM (top dose mostly 46.1 µM), without a hit: at the top dose activity, negative = toxicity, actives largely listed as cytotoxic;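 note: potency is the fitted concentration of half-maximal effect; 0% = DMSO wells and -100% = cell-free medium wells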
#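 Viability of IDH1-knockdown HT-1080 fibrosarcoma cells was assessed by CellTiter-Glo after 48 h at 37 °C with titrated compound; concentration-effect curves were classified by fit quality and response size.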
# An asterisk follows results filed as active; ? = inconclusive; · = not tested or not shown. Unless noted, calls come from the whole dose curve; as a rule, active = well fitted curve in the direction sought with a large enough effect; inconclusive = small, poorly fitted or top-dose-only effect, or another doubt; inactive = no such curve, though single readings can be large; an effect the other way counts as inactive or inconclusive. Unless noted, % is set by controls: 0 for no effect and ±100 for the full control effect.
SMILES,TDP1 cell CPT,IL-1B inflam inh,HT1080-NT tox,DT40 TDP1 no CPT,HT1080 IDH1KD tx
CCNC(=O)NC(=O)C(C)OC(=O)CNS(=O)(=O)c1c(Cl)cc(Br)cc1Cl (stereo not given),-9%,9,0%,-3%,1%
COC(=O)/C(=C\Nc1ccc(Cl)cc1Cl)NC(=O)c1ccc(Cl)cc1Cl,21µM*,?,?,?,?
O=C(Nc1ccn(CCCNC2CCN(Cc3ccccc3)CC2)c(=O)n1)OCc1ccccc1,?,-18,?,18µM*,?
O=C(Nc1ccc(F)cc1Cl)C1=COCCO1,15%,-5,16%,4%,-1%
COc1cccc(C(=O)NCCS(=O)(=O)NC(C)CCc2ccccc2)c1 (stereo not given),?,-4,3%,6.5µM*,3%
CCN(CCn1cccn1)C(=O)C1CCC(=O)N(CC2CCCCC2)C1 (stereo not given),5%,35,5%,17%,3%
C/C(=C1/SC(N2CCCC2)=NC1=O)c1ccc(Br)cc1,?,-13,?,?,?
CC(=O)N1N=C(c2cccc(O)c2)CC1c1cccs1 (stereo not given),15µM*,-12,-1%,?,-9%
COc1ccccc1CCNC(=O)Cc1c(C)c2cc3c(C(C)(C)C)coc3c(C)c2oc1=O,26µM*,·,·,21µM*,·
CC(C(=O)NCc1cccs1)N1C(=O)c2ccccc2C1=O (stereo not given),-1%,18,6%,-24%,5%
COc1ccccc1Nc1cc(C(=O)NCc2cccs2)c2ccccc2n1,26µM*,·,·,?,·
COC(=O)C1=C(C(=O)OC)[C@@H]2N(Cc3ccccc3)c3ccccc3[C@@]23C[C@@H](C(=O)OC)N(C(=O)c2cccs2)C3=N1,21µM*,45,?,?,?
COc1ccc(CNC(=O)c2c(N)n(CCCN3CCOCC3)c3nc4ccccc4nc23)cc1,?,-18,?,?,?
COC(=O)[C@@H](NC(=O)N(C1CCCCC1)C1CCCCC1)C(C)C,11µM*,-5,1%,13µM*,12%
O=C(COc1ccccc1Cl)NCC1(N2CCOCC2)CCCCC1,21µM*,·,·,15µM*,·
COc1ccc(OC)c(NC(=O)CSc2c3c(nc4ccccc24)CCCC3)c1,?,·,·,7.3µM*,·
N#Cc1ccccc1OCC(=O)N1CCN(S(=O)(=O)c2ccc(Cl)cc2)CC1,-8%,27,-1%,?,-2%
CC1(C)CC(=O)C=C(c2ccc(-c3ccc(S(C)(=O)=O)cc3)cc2)C1=O,21µM*,24,-1%,12µM*,-3%
c1ccc2c(c1)OCC(CNc1ncnc3sccc13)O2 (stereo not given),1.2µM*,-12,0.73µM*,0.65µM*,1.2µM*
COc1ccc(CN2C(=O)C(C)Nc3ncnc(N4CCc5ccccc5C4)c32)cc1 (stereo not given),4.6µM*,48,2.1µM*,4.6µM*,2.3µM*
OC(c1ccc(Cl)c(Cl)c1)c1ncc(-c2ccc(C(F)(F)F)cc2)[nH]1 (stereo not given),?,?,?,16µM*,?
Cc1ccc(Nc2c([N+](=O)[O-])ccc3c2=NC2(CCCCC2)N=3)cc1,16µM*,28,11%,23µM*,3%
COc1ccccc1N1C(N)=NC(N)=NC1(C)C,-10%,24,1%,?,-7%
N#C/C(=C\c1ccc([N+](=O)[O-])cc1)c1ccccn1,?,-73*,0%,23µM*,-6%
COc1cccc(-c2n[nH]c(=S)n2Cc2ccco2)c1,1%,22,0%,20%,-8%
SMILES,TDP1 cell CPT,IL-1B inflam inh,HT1080-NT tox,DT40 TDP1 no CPT,HT1080 IDH1KD tx
O=C(CN(c1ccc(Br)cc1)S(=O)(=O)c1ccc(Cl)c([N+](=O)[O-])c1)NCC1CCCO1 (stereo not given),16µM*,-98*,?,?,?
CCC(=O)Nc1ccc2nc(SCCOc3ccccc3)sc2c1,-20%,·,·,-23%,·
COc1ccccc1Cc1c(-c2ccccc2)nc2cc(C)c(Br)c(C)n12,?,20,-19%,?,-19%
O=C(Nc1ccccc1)c1cc(-n2cnnc2)ccc1Cl,-12%,5,9%,16%,2%
Cn1cc(S(=O)(=O)c2ccccc2)c(=O)c2cc(F)c(N3CCN(c4ccc(F)cc4)CC3)cc21,-29%,·,·,?,·
COc1cccc(CN2C(=O)c3ccccc3S2(=O)=O)c1,14%,21,-1%,-17%,-2%
CN(C)c1ncc2nc(-c3ccc(Cl)cc3)c(=O)n(Cc3cccs3)c2n1,1%,·,·,-7%,·
Cc1nc2sc(-c3ccccc3)cc2c(=O)[nH]1,?,24,?,?,?
O=C(/C=C/c1ccccc1)c1ccc(O)cc1O,?,·,·,16µM*,·
O=C(C[n+]1cc(-c2ccc(Cl)cc2)n2c1CCC2)Nc1nc(-c2ccc(F)cc2)cs1,?,-23,-4%,18µM*,-3%
CN(CC(=O)Nc1cccc(F)c1)C(=O)c1sccc1-c1ccccc1,-9%,-2,-17%,-21%,-8%
Cc1ccc(-c2nnc(NC(=O)CCS(=O)(=O)c3ccc(F)cc3)o2)c(C)c1,-6%,6,-14%,-6%,-8%
Cc1ncc(CO)c(/C=N/NC(=S)Nc2ccc(C(C)C)cc2)c1O,15µM*,166,3%,21µM*,?
CCOC(=O)C1=C(CSc2nc(CC)c(C)cc2C#N)OC(N)=C(C#N)C1c1ccc(OC)cc1 (stereo not given),?,5,-1%,16µM*,7%
COc1ccc(NC(=O)CN2C(=O)C(C)Oc3ccc(C)cc32)cc1 (stereo not given),6%,-18,?,-7%,21µM*
CN(C)S(=O)(=O)c1ccc(C(=O)OCc2nnc(-c3ccccc3)o2)cc1,9%,6,16%,-6%,4%
Cc1ccccc1Cn1c(=O)n(CCC(=O)NCc2ccc3c(c2)OCO3)c(=O)c2ccccc21,?,19,2%,?,-1%
Cc1cc(C)nc(Sc2ncnc3c2oc2ccccc23)n1,?,-18,6%,23µM*,1%
Cc1cccc(C(=O)NN(C)c2nc(-c3ccccc3)nnc2C(F)(F)F)c1,21µM*,5,3%,2.6µM*,1%
O=C(NCCCN1CCOCC1)c1ccccc1N1C(=O)[C@@H]2Cc3c([nH]c4ccccc34)C(c3ccc(F)cc3)N2C1=O (stereo not given in full),9.2µM*,-6,-19%,15µM*,-17%
O=C(c1ccc(CS(=O)Cc2ccc(Cl)cc2)o1)N1CCN(C2CCCCC2)CC1 (stereo not given),-7%,-28,-9%,?,-11%

# Compound activity (PubChem)
